From PubChem BioAssay (NCI)
This is part of a sample that, as a whole, favours compounds with a hit. Of some 83,000 tested, about 20% had one in any assay.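 Treatment: one concentration, 48 hours, 96-well format. Scoring: percent growth, with anything below 10 considered active.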 A number with no mark means an inactive call. Activity calls are given as the source filed them.

system: HL-60(TB) leukemia; assay: NCI-60 one-dose screen, 48 h (100 = growth as untreated, 0 = no growth, -100 = all killed); settings: 10 µM unless noted

Compound	growth
Cc1nc2cc(Nc3nc(Nc4ccc(F)cc4)nc(-c4cccs4)n3)ccc2n1Cc1ccccc1	28.1%
COC1=C(OC)C(=O)C=CC1=O	60.8%
C=CCn1cc(-c2nc3ccccc3s2)c2cc(-c3ccc4c5c(cccc35)C(=O)N(CCN3CCNCC3)C4=O)ccc21	103%
Cc1cc(C)nc(NC(N)=NCCc2ccccc2)n1	56.9%
Cc1nc(C)c(C)nc1C	73.9%
O=C(Nc1cnn2ccc(N3CCC[C@@H]3c3cc(F)ccc3F)nc12)N1CC[C@H](O)C1	126%
CCOC(=O)c1cc(C(=O)c2cc(OC)cc(OC)c2)n2ncccc12	-21.7% (active)
O=C(C(=O)c1cc(Br)ccc1O)c1cc(Br)ccc1O	27.4%
Cc1[nH]c2ccccc2c1C1=CC(=O)C=CC1=O	12.4%
COC(=O)/C(=C\c1c(C)[nH]c2ccccc12)S(=O)(=O)c1ccccc1	-27.3% (active)
Nc1c(C(=O)O)cc(Cl)cc1[N+](=O)[O-]	73.7%
COc1ccc(COc2cc3oc(=O)c4cc(C(C)O)ccc4c3cc2OC)cc1 (stereo not given)	73.1%
Nc1ncnc2[nH]c(=O)[nH]c12	140%
COc1cc(C2C=C(C)N=C3SC=NN32)cc(OC)c1OC (stereo not given)	94.7%
CCOC(=O)Nc1nn[nH]n1	47.7%
CN1C(=O)N(C)C2C1NN=c1s/c(=C\c3ccsc3)c(=O)n12 (stereo not given)	5.85% (active)
COC(=O)[C@]12CC[C@@H](C)[C@H](C)[C@@H]1C1=CC[C@@H]3[C@@]4(C)C(C=O)=C[C@@](C)(COC(=O)c5ccco5)C4=CC[C@@]3(C)[C@]1(C)CC2	-9.45% (active)
O=C1/C(=C/c2ccc(O)c(O)c2)COc2ccc(-c3ccccc3)cc21	-15.8% (active)
COc1ccc2nc(-c3ccc(Cl)cc3)cc(-c3nnc(SC/C(=N\O)c4ccccc4)n3-c3ccccc3)c2c1	55.4%
O=C(Cc1nc2ccc([N+](=O)[O-])cc2nc1CC(=O)c1ccccc1)c1ccccc1	31.5%

Compound	growth
CCCCc1n(Cc2ccc3ccccc3n2)cc[n+]1Cc1ccc2ccccc2n1	-44.7% (active)
CCN(Cc1ccccc1)C1CCN(Cc2cc(Br)ccc2O)CC1	50.1%
CNC(=O)c1cc(Oc2ccc3nc(NC(=O)c4cc(C(F)(F)F)cc(C(F)(F)F)c4)sc3c2)ccn1	-12.8% (active)
C=CCc1cc(C)ccc1NC(C(=O)NCC(=O)OC)c1ccccc1 (stereo not given)	103%
NC(N)=NC(N)=NCCCc1ccco1	83.1%
CC(=O)OC(C)c1cccc(C#N)c1 (stereo not given)	105%
CCCOc1ccc2c(c1)CC[C@@H]1[C@@H]2CC[C@@]2(C)[C@H]1CC[C@]2(C)O	78.8%
COc1cc(N=Nc2ccc(O)c3ncccc23)c2ncccc2c1	-14.1% (active)
CC(C)(C)NCC(O)COc1c(Br)c(Br)c(Br)c2c1OC(C)(C)C2 (stereo not given)	-59.3% (active)
COc1ccc(/C(=C2\O[C@@H]([C@H]3COC(C)(C)O3)[C@H]3OC(C)(C)O[C@@H]23)c2cc(OC)c(OC)c(OC)c2)cc1O	20.7%
O=c1ccc(-c2nc(N3CCOCC3)c3ccccc3n2)c[nH]1	95.8%
C/C(=C(\c1ccc(OCCN2CCOCC2)cc1)c1ccc(OC(=O)C2CCCCC2)cc1)c1ccc(Cl)cc1	96.4%
Cc1ccc2c(n1)C(=O)C(Cl)=C(Nc1ccc(N3CCN(C)CC3)cc1)C2=O	-46.7% (active)
COCN1CCC2N(COC)CCC3N(COC)CCC1N23 (stereo not given)	92.6%
Cc1cc(C2(c3ccc(O)c(C)c3)OS(=O)(=O)c3ccccc32)ccc1O	79%
Cc1nc2ccccc2c(=O)n1-c1cccc(OCc2cn(-c3cccc(O)c3)nn2)c1	101%
CCCSC1=NC2C(N(CC)C(=O)N2CC)N1/N=C/C=C/c1ccccc1[N+](=O)[O-] (stereo not given)	-29.8% (active)
O=C(Nc1ccc(I)cc1)c1cc([N+](=O)[O-])ccc1O	20.6%
COc1cc(Nc2ccnc(NCCCNc3ccnc4cc(Cl)ccc34)n2)cc(OC)c1	-76.9% (active)
FC(F)(F)c1cc(Nc2ccc3c(OCCCN4CCOCC4)cccc3n2)ccc1Cl	63.3%
